Hits are enriched below; roughly 1.9% of the tested compounds scored in any of these assays.
Rev-erbA mod: Rev-erb alpha (human) modulation. AID 1259318. Rev-erbα–FITC-DNA binding, fluorescence polarization, 90 min. activity, % at 10 µM. P20393. actives 0.79% (n = 370,000);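 active = activity above about 14%, limit read from the data; passing the limit was not always enough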;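 note: 0% = DMSO wells with 35 nM protein and 100% = DMSO wells with 750 nM protein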
Target sequence (P20393 whole entry, looked up): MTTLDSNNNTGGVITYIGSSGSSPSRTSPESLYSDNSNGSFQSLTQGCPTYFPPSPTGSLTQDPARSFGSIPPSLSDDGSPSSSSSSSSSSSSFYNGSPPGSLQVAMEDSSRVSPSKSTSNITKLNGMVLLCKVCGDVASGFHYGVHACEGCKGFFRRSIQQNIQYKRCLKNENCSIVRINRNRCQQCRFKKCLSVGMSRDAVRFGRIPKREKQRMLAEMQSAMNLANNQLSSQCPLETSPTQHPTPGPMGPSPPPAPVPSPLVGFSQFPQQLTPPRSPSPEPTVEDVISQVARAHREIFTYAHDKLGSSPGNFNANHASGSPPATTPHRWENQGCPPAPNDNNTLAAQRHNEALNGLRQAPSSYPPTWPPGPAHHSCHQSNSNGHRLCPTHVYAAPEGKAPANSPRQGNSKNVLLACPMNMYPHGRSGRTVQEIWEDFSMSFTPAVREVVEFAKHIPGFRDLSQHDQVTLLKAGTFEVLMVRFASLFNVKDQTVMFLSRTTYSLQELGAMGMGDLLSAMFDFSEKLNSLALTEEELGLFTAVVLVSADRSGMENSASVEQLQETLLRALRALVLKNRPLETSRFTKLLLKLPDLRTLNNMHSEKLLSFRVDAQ
PG9 Ab binder: PG9 antibody binding by small molecule; TR-FRET gp120-PG9 antibody binding; inhibition, % at 6.7 µM; actives 0.43% (n = 360,000); AID 624416; in the data active = inhibition above about 8.5%
ZTA counter: ZTA (EBV) inhibition in EBNA-1 counter-screen. P03206. AID 2234. inhibition, % at 11 µM. actives 0.15% (n = 320,000). ZTA-DNA binding, fluorescence polarization; in the data active = inhibition above about 33%
EBNA-1 inhibitor: blocks EBNA-1 binding to DNA. AID 1950. inhibition, % at 14.8 µM. EBNA-1 DNA binding, fluorescence polarization. actives 0.34% (n = 300,000); in the data active = inhibition above about 28%
p47phox inh: inhibitors of human p47phox binding; p47phox/p22phox peptide binding, fluorescence polarization, 2 h; actives 0.53% (n = 220,000); inhibition, % at 24.7 µM;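 active = inhibition above about 30%, limit read from the data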;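 note: 0% = p47phox with labelled peptide and 100% = labelled peptide alone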
aDG glyco act: alpha-DG glycosylation activation. Pro5-aDG cells, alpha-DG glycosylation AlphaScreen (IIH6); 0% Pro5, 100% B10-LARGE cell signal. actives 0.22% (n = 360,000). activation, % at 10 µM. AID 624168;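 active = activation of at least 8% versus controls, or a plate z-score of at least 8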;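 note: Pro5 are CHO cells carrying HIG-tagged alpha-DG that lacks glycosylation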
EBNA-1 confirm: EBNA-1 (EBV) inhibition, confirmation; AID 2292; inhibition, % at 14.8 µM; actives 35% (n = 830); Recombinant EBNA-1 DBD, Cy5-DNA fluorescence polarization; shares compounds with EBNA-1 inhibitor;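 active = mean inhibition across replicates above a set limit taken from the earlier primary screen, cut at about 28% in these data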;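 note: plate controls were EBNA-1 protein with DMSO for no effect and wells lacking EBNA-1 for full effect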
ZTA DNA inh trip: ZTA (EBV) inhibition, triplicate counter-screen; shares compounds with EBNA-1 inhibitor; Zta-ZRE DNA binding, Cy5 fluorescence polarization; inhibition, % at 11.1 µM; 830 tested, under 10 active; AID 2328;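 active = mean inhibition over triplicates above a set limit taken from the primary EBNA-1 screen, cut at about 37% in these data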;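 note: purified full length Zta protein with Cy5 labeled ZRE DNA probe; 0% = Zta with DMSO and 100% = wells lacking Zta protein; inhibitors lower polarization by freeing the labeled DNA probe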
Active calls of the source: *; . = no result shown.

SMILES	Rev-erbA mod	PG9 Ab binder	ZTA counter	EBNA-1 inhibitor	p47phox inh	aDG glyco act	EBNA-1 confirm	ZTA DNA inh trip
CCCCCCC/C=C(\C)[C@@H](O)[C@@H](C)C(=O)N1CCC[C@@H]1C(=O)O	-4	.	.	.	.	.	.	.
O=C(O)c1cc(-c2cccs2)nc2ccc(F)cc12	-1	4	3	1	.	0	.	.
OCCN=Cc1c(O)[nH]c2ccccc12	-5	-2	-15	-3	-16	0	.	.
C=C(C)Cn1c(SCC(=O)N/N=C(\C)c2ccc([N+](=O)[O-])cc2)nnc1-c1ccc(Br)cc1	-1	.	.	.	.	.	.	.
O=C1CCC[C@H]2C[C@H](NCc3ccccc3F)CC[C@]23CCCN13	3	.	.	.	.	.	.	.
COc1ccc(OC[C@@H](O)CN2CCC(C(O)(c3ccccc3)c3ccccc3)CC2)cc1	-7	.	.	.	.	.	.	.
c1ccc(-c2csc(-c3ccc(-c4csnn4)cc3)n2)cc1	3	-3	20	57*	-8	0	46*	11
N=C1/C(=C\c2ccc(-c3cc(Cl)cc(Cl)c3)o2)C(=O)N=C2SC=C(c3ccccc3)N12	3	-4	1	2	-32	0	.	.
COc1ccc(/C=C2/SC(=S)N(Cc3ccccc3)C2=O)cc1O	-5	1	.	.	.	0	.	.
Nc1c(C(=O)NC2CC2)sc2nc3c(c(-c4ccco4)c12)CC/C3=C/c1ccco1	.	.	11	46*	8	0	-2	15
C=CCN1C(=O)[C@@H](CC(=O)NCC23CC4CC(CC(C4)C2)C3)[C@]2(C(=O)OCC)CCCCC/C=C/12	10	.	.	.	.	.	.	.
CC(C)CCN1C(=O)COc2ccccc2C1c1nnnn1-c1ccc2c(c1)OCCO2 (stereo not given)	5	.	.	.	.	.	.	.
CC(=O)c1cc(-c2cnn(Cc3ccccc3)c2)c(=O)n2c1CCC2	-3	.	.	.	.	.	.	.
Cc1cccc(-c2noc(CCC(=O)Nc3ccc(C(N)=O)cc3)n2)c1	-3	-1	0	76*	-9	0	39*	-7
O=C1c2cccc3c(N4CCCCC4)ccc(c23)C(=O)N1c1ccccn1	-1	-1	-3	-2	-40	0	.	.
COC(=O)c1cc(NC(=O)Cn2c(=O)oc3ccccc32)cc(C(=O)OC)c1	8	-1	3	65*	.	0	38*	-7
N#Cc1c(N)nc(SCc2ccccn2)c(C#N)c1-c1cccs1	-1	-2	2	-2	-23	2	.	.
Cc1ccc(CNC(=O)OC(C)(C)C)c(/C=C/S(=O)(=O)NCc2ccc(F)cc2)c1	5	.	.	.	.	.	.	.
COC(=O)[C@]12C[C@H](CC(=O)N3CCC(c4ccccc4)CC3)C(=O)N(Cc3ccco3)C1=C[C@H](C1CCCC1)O[C@@H]2C	4	.	.	.	.	.	.	.
O=C(Nc1ccc(S(=O)(=O)Nc2nccs2)cc1)c1ccc(N2C(=O)c3ccccc3C2=O)cc1	2	0	-2	61*	-79	0	25	31
CCCOc1ccc(C2C(C(=O)c3cc4ccccc4o3)=C(O)C(=O)N2c2cc(C)on2)cc1 (stereo not given)	-6	6	14	10	.	0	.	.
O=C(Nc1cccc(-c2cnc3ccccc3n2)c1)c1cccc(NC(=O)c2ccco2)c1	1	1	18	12	-4	0	.	.
CCCC(=O)OC12CCCN(C1)/C(=C/c1cccc(Cl)c1)C2 (stereo not given)	5	.	.	.	.	.	.	.
O=C(CSc1cn(Cc2ccccc2)c2ccccc12)Nc1nccs1	-7	-1	2	36*	-9	0	8	6
CC(=O)Nc1ccc(NC(=O)C(C)OC(=O)c2oc3ccccc3c2C)cc1 (stereo not given)	1	1	-27	80*	.	0	118*	5
SMILES	Rev-erbA mod	PG9 Ab binder	ZTA counter	EBNA-1 inhibitor	p47phox inh	aDG glyco act	EBNA-1 confirm	ZTA DNA inh trip
O=C(Nc1cccc(C(=O)Nc2ccc(Br)cc2)c1)c1ccccc1	0	0	18	33*	.	1	26	0
c1ccc(-c2c[nH]c3ccc(OCCN4CCOCC4)c(-c4ccccc4)c23)cc1	6	.	.	.	.	.	.	.
C(=N/N1CCN(c2ccccc2)CC1)/c1ccco1	-5	.	.	.	.	.	.	.
O=C(OCCN1C(=O)c2ccccc2C1=O)c1ccccc1	-9	-1	19	46*	-5	0	-12	6
O=C(Nc1cccc(Cl)c1Cl)C1CC(=O)N(c2ccc(Br)cc2)C1 (stereo not given)	-1	2	7	60*	-21	0	21	8
Cc1ccc(NC(=S)Nc2ccccn2)cc1C	-6	-2	-12	9	-16	1	.	.
Cc1ccc(CSc2nnc(-c3n[nH]c4c3CCC4)n2N)cc1	1	.	.	.	.	.	.	.
COC(=O)Cc1c(C)c2ccc(OCC(=O)N3CCCC(C)C3)c(C)c2oc1=O (stereo not given)	-6	2	-7	48*	.	0	-18	-10
COc1ccc(C(=O)Nc2ccccc2C(=O)NC(Cc2ccc(O)cc2)C(=O)NNC(=O)c2ccccc2)cc1 (stereo not given)	3	0	-16	82*	-4	0	-8	-10
O=C(NCc1csc(-c2cccs2)n1)Nc1cccc(Cl)c1	5	1	8	28*	-18	0	23	4
Cc1ccccc1N(C(=O)c1snc(C(N)=O)c1N)C(C(=O)NCC1CCCO1)c1ccc(N(C)C)cc1 (stereo not given)	10	0	6	28*	.	0	123*	10
Cc1ccc2cccc(NC(=S)NC(=O)c3ccnn3C)c2n1	-7	0	-21	40*	16	1	32*	5
CCOC(=O)C1CCN(Cc2ccc(Cl)c(Cl)c2)CC1	-1	-1	1	46*	-12	0	4	5
CCN(CC)S(=O)(=O)c1ccc(C(=O)NN(C)C2=NS(=O)(=O)c3ccccc32)cc1	-8	2	-2	36*	.	0	2	-11
CCOC(=O)c1oc2ccccc2c1NC(=O)c1ccc(S(=O)(=O)N2CCCC2)cc1	-1	-1	-8	37*	-4	0	47*	0
CCOC(=O)C1=C(O)C(=O)N(Cc2cccnc2)C1c1ccc(C)cc1 (stereo not given)	3	0	-5	-7	-4	0	.	.
COc1ccc(N2C(=NC(=O)c3ccccc3)SC3CS(=O)(=O)CC32)cc1 (stereo not given)	4	-2	4	7	.	0	.	.
Cc1ccc(-n2c(SCC(=O)Nc3nccs3)nc3c(c2=O)SCC3)cc1	-13	1	23	39*	-24	0	38*	-3
O=C(NCCc1nc2ccccc2n1C/C=C/c1ccccc1)C1CCCCC1	7	.	.	.	.	.	.	.

High-throughput results as filed in PubChem BioAssay.
